# From PubChem
# HIF activator: HIF pathway transcriptional activation; U2OS HRE-luciferase reporter, luminescence; normalized: DMSO 0%, desferrioxamine 100%; activation, % at 7.5 µM (by protocol); AID 1910; 300,000 tested, 0.32% active;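 active means mean activation of at least 10% of the iron chelator positive control signal, with at least half of replicates also reaching 10%; inconclusive means mean and replicate majority disagree about reaching 10%; inactive means mean and most replicates under 10%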
# TNF death inh: blocks TNF-alpha induced death of Jurkat FADD-/- cells. Jurkat FADD-/- TNF necroptosis rescue, ATP luminescence, 24 h; 0 = TNF only, 100 = no-TNF cells. activation (protection from cell death), % at 10 µM. 220,000 tested, 0.068% active. AID 463075;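 active means activation, meaning protection from cell death, of at least 50% relative to plate controls; inactive means activation below 50%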;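 further: necroptosis triggered by 40 ng/mL TNF-alpha added together with compound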
# Calb FLC: C. albicans growth modulation with fluconazole | C. albicans CaCi-2 (fluconazole-resistant clinical isolate) + fluconazole, Alamar Blue growth, 48 h | growth inhibition, % (no concentration beside the values) | 300,000 tested, 0.57% active;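 active means growth inhibition above about 58% in most replicates, limit read from the data, passing the limit was not always enough; inconclusive means exactly half the replicates above a set limit; inactive means most replicates below a set limit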;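 further: all wells also contain fluconazole at 8 µg/ml as a sub-toxic cotreatment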
# L929 necroptosis: blocks zVAD induced death of L929 cells. L929 zVAD necroptosis rescue, ATP luminescence, 24 h; with zVAD 60 µM. viability rescue, % at 10 µM. 220,000 tested, 0.38% active. AID 1377;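 active means activation, scaled between plate controls, above about 75%, limit read from the data; inactive means activation under that limit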
# Numbers stand for hits; 0 = inactive; ? = inconclusive; - = not tested or not shown. Shown are actives, neighbours in structure and some others; about 1.1% of the full set was active somewhere.
SMILES,HIF activator,TNF death inh,Calb FLC,L929 necroptosis
CC(NC(=O)C(=O)N1CCOCC1)C(c1cccs1)N1CCN(c2ccccc2)CC1 (centres undefined),0,-,0,-
O=C(COc1ccccc1)N(Cc1cccc(F)c1)C1CCS(=O)(=O)C1 (centres undefined),18,-,0,-
Cc1ccc(NS(=O)(=O)c2cc(C(=O)Nc3cccc([N+](=O)[O-])c3)ccc2C)cc1,0,0,0,0
CCCCn1c(Nc2ccccc2)nc2ccccc21,0,0,0,0
Cc1occc1C(=O)N/N=C/c1c(O)ccc2ccccc12,91.4,-,0,-
Cc1ccccc1-n1nc(-c2cccnc2)cc1C(=O)N/N=C/c1ccncc1,0,0,0,0
CCn1c(C)nc2cc(C(=O)N/N=C/c3cccc(O)c3O)ccc21,42.7,0,0,0
CCOC(=O)c1ccc2ncc(C(=O)OCC)c(NCCN3CCOCC3)c2c1,0,-,0,-
C/C(=N\NC(=O)C1(C)CC1(Br)Br)c1cccc(NC(=O)c2ccc(C)o2)c1 (centres undefined),0,-,0,-
COc1cc(/C=N/NC(=O)c2cccc([N+](=O)[O-])c2)cc(OC)c1O,0,0,?,0
Cc1ccc2[nH]c(=O)c(C3C(C#N)=C(N)Oc4c3ccc3cccnc43)cc2c1 (centres undefined),0,0,99.1,0
COc1ccc(C(=O)Nc2ccc3c(c2)nc(CCNC(C)=O)n3C)cc1,0,0,0,0
Cc1cc(C)c2c(N)c3ccccc3nc2n1,20,0,0,0
CCOc1ccc(NS(=O)(=O)c2cc(C(=O)N3CCC3)ccc2Cl)cc1,0,-,-,-
O=Nc1c(O)c2ccccc2c2ccccc12,0,-,94.3,-
Cc1ccc(Cn2nnc3c(=O)[nH]c(C4CCN(S(=O)(=O)c5ccc(C)cc5)CC4)nc32)cc1,0,0,111.2,0
C=C1C(=O)O[C@@H]2C[C@@H](C)[C@@H]3C=CC(=O)[C@@]3(C)[C@@H](OC(C)=O)[C@H]12,0,0,0,130.4
CCOC(=O)c1c(S(=O)(=O)N2CCCCCC2)c(C)n(C)c1C,0,-,0,-
COCC(=O)NC(c1ccccc1)c1ccccc1,0,0,0,0
CC1(C)C=Cc2cc(-c3coc4cc(O)cc(O)c4c3=O)cc(O)c2O1,0,-,0,-
CC(C)CCN1C(=O)c2ccc(C(=O)Nc3ccc(Br)cc3C(=O)O)cc2C1=O,0,-,82.4,-
COc1cc(CC(=O)Nc2nccs2)cc(OC)c1OC,0,0,106,0
Cc1ccc(C(=O)Nc2nc3ccccc3c(=O)s2)cc1,0,0,86.9,0
Oc1ccc(N2CCN(c3ncnc4sc(-c5ccccc5)cc34)CC2)cc1,0,0,100.2,0
Cc1onc(-c2ccccc2Cl)c1C(=O)Nc1sc2c(c1C#N)CCC2,0,0,77,0
SMILES,HIF activator,TNF death inh,Calb FLC,L929 necroptosis
O=C(COc1cccc2ccccc12)Nc1ccc(Cl)cc1C(=O)O,15.5,-,0,-
NC1=NC[C@H](Cc2ccc(O)cc2)N1CCC12CC3CC(CC(C3)C1)C2,0,0,106.3,0
Fc1ccc(N/N=C/c2cccnc2)c(F)c1,0,0,112.0,0
CC(Oc1ccc2c3c(c(=O)oc2c1)CCCC3)C(=O)NCC(O)c1ccccc1 (centres undefined),64,-,0,-
O=C1[C@H]2CCCC[C@H]2C(=O)N1CCCCN1CCN(c2nsc3ccccc23)CC1,0,-,0,-
CN1C(=O)[C@H](Cc2ccc([N+](=O)[O-])cc2)NC1=S,0,-,0,-
O=C(O)CNC(=O)/C(=C\c1ccc2c(c1)OCO2)NC(=O)c1ccc(Br)cc1,0,0,0,0
CCOC(=O)c1cc(S(=O)(=O)Nc2cccc(OC)c2)cn1C,0,-,0,-
CCOC(=O)c1sc(=S)n(-c2ccccc2Cl)c1C,-,0,0,0
CNC(=O)Nc1cc(C(F)(F)F)cc(C(F)(F)F)c1,0,0,86,0
CC(C)OCCOc1ccc2oc(-c3ccco3)cc(=O)c2c1,0,-,0,-
COc1ccc(C)cc1N=Nc1ccc(O)c2ncccc12,0,0,108.8,0
CSc1cccc(NC(=O)C2C3C=CC4(O3)C2C(=O)N(CCN2CCOCC2)C4C(=O)NC2CCCCC2)c1 (centres undefined),0,-,0,-
CCCCn1c(/C=C/c2ccco2)nc2ccccc21,0,0,0,0
COc1ccc(C(=O)N/N=C/c2ccccc2OC(=O)c2ccccc2)cc1,0,-,0,-
O=c1c2c3c(sc2ncn1Cc1ccc(F)cc1)CCC3,0,93,0,0
COc1cc2c(cc1O)CC[n+]1cc3c(OC)c(OC)ccc3cc1-2,0,0,99.1,0
CCCCCCCC1CC(=O)C=C(C)C1C(=O)OCC (centres undefined),80.6,0,0,0
CC(=O)Nc1sc2c(c1C#N)CCCC2,0,0,0,0
COc1ccccc1CNC(=O)Cn1nnc(-c2ccncc2)n1,0,0,0,86
COc1ccccc1/C=C/C(=O)Nc1ccc(S(=O)(=O)Nc2cc(C)nc(C)n2)cc1,0,-,0,-
Cc1occc1C(=O)NC1CCCCCC1,13.0,0,0,0
COc1cc2c(cc1NC(=O)C(C)OC(=O)c1ccc(S(=O)(=O)Nc3ccccc3Cl)cc1)oc1ccccc12 (centres undefined),0,0,0,0
COc1ccc(CNC(=O)C/C(C)=N/NC(=O)C(c2ccccc2)c2ccccc2)cc1,0,0,0,90.8
COC(=O)C(=Cc1ccc(OCc2ccc([N+](=O)[O-])cc2)c(OC)c1)C(=O)OC,0,0,0,0
SMILES,HIF activator,TNF death inh,Calb FLC,L929 necroptosis
CN(Cc1ccccc1)C(=O)COC(=O)CNS(=O)(=O)c1ccc2ccccc2c1,0,-,0,-
Cc1onc(-c2ccccc2)c1C(=O)Nc1ccc(S(=O)(=O)N2CCCC2)cc1,87,0,0,0
NC(=O)c1nsc(C(=O)N(c2ccc(F)cc2)C(C(=O)NC2CCCC2)c2ccncc2)c1N (centres undefined),0,-,0,-
CCc1ccc(CNC(=O)c2ccc(NC(=O)C3=CSCCO3)cc2)cc1,0,-,0,-
O=C1NCC(O)=C1C=NCCCO,-,0,0,0
CC1(O)CC(c2ccc(Cl)cc2)=NN1C(=O)c1ccc([N+](=O)[O-])cc1 (centres undefined),0,0,94.7,0
Cn1c(CO)nc2c3ccccc3ccc21,36,-,0,-
COc1ccc(/C=C2\SC(=O)N(CCC(=O)N(C)C3CCS(=O)(=O)C3)C2=O)cc1 (centres undefined),64.3,-,0,-
CCCCn1c(/C=N/Nc2nc3ccccc3[nH]2)nc2ccccc21,69.2,0,0,0
CC(=O)Nc1sc(-c2ccccc2)nc1-c1ccccc1,204.8,0,0,0
Cc1ccc(NC(=S)NC(=O)C2CC2)cc1Cl,-,-,112.4,-
O=C(Nc1ncc([N+](=O)[O-])s1)c1cccs1,0,-,108.3,-
CCOC(=O)N1CCc2c(sc3ncn(Cc4ccc(F)cc4)c(=O)c23)C1,0,0,0,0
CNCc1ccccc1Sc1ccc(O)c(O)c1,0,0,106.6,0
O=C(Nc1cc(F)cc(F)c1)c1ccc(NCCCN2CCCCCC2)c([N+](=O)[O-])c1,0,0,98,0
CC(=O)c1cnc(Nc2cccc(Cl)c2Cl)s1,0,0,79,0
COc1ccc2c(c1)C(C)=CC(C)(C)N2S(=O)(=O)c1ccc(C)cc1,0,0,0,0
CCCCSc1nc(C)cc(SCC(=O)N/N=C/c2cccc(OC)c2O)n1,21.0,0,0,0
O=C(COc1ccc(Cl)cc1Cl)N/N=C/c1ccc[nH]1,0,-,0,-
COc1ccc(C(=O)C[n+]2cn(C(F)F)c3ccccc32)c(F)c1,0,0,0,0
CC(CNC(=O)CCn1ccc2cc(S(=O)(=O)N3CCCC3)ccc21)c1ccccc1 (centres undefined),0,-,0,-
